From publication PMC4336329 (PLoS ONE, 2015) come the findings set out here.

About 14,000 (4.5%) of roughly 310,000 compounds showed an effect of 50% or more. Effects have a minus sign here. The entries come from a sample that favours strong results as a whole.
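Note: peak tail current of the secondary pulse compared with the same well before compound.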

human ether-à-go-go-related gene (hERG) potassium channel, sequence (Q12809 whole entry, looked up): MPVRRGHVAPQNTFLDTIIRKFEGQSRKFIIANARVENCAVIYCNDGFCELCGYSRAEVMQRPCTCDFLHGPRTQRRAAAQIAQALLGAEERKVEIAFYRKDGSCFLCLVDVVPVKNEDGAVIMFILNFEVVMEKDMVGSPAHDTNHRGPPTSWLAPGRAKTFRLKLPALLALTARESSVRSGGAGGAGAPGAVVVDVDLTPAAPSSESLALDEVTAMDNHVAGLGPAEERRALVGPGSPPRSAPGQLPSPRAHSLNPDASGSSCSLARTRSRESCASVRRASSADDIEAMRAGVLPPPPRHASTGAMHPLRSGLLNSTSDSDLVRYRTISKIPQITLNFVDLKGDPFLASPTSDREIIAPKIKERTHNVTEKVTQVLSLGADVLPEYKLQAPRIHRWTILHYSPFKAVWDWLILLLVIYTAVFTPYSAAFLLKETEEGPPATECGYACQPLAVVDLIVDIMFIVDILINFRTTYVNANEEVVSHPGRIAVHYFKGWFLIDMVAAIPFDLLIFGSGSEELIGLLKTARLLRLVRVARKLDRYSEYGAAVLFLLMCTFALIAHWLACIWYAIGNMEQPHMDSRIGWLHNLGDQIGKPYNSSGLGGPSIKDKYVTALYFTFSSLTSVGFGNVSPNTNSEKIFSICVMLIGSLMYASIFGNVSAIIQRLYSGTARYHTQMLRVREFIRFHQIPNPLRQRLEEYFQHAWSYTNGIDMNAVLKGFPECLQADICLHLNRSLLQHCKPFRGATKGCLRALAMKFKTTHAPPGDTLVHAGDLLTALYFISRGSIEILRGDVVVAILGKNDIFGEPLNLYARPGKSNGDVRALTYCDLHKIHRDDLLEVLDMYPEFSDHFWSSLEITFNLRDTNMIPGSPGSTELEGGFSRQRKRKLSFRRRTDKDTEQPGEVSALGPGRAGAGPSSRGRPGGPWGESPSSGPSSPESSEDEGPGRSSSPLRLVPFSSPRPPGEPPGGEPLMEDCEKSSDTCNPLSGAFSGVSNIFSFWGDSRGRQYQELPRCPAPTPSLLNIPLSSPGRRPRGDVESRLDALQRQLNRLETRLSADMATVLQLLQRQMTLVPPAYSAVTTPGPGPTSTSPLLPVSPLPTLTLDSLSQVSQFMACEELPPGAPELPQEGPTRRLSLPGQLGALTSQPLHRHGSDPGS

The experiment has as its target human ether-à-go-go-related gene (hERG) potassium channel (human, UniProt Q12809). Put plainly: primary screen, population patch clamp on CHO cells stably expressing hERG; higher = less effect of the substance.
With `COc1ccc(CCN(C)CC(=O)Nc2ccc(F)c(Cl)c2)cc1OC`, the “hERG current change (%, negative = inhibition) at 10uM” value is listed as -35.3%. With `CC(=O)c1ccc(OCC(O)CN2CCc3ccccc3C2)cc1.Cl` (stereo not drawn), the “hERG current change (%, negative = inhibition) at 10uM” value is -41.9%.

`COc1ccccc1NC(=O)Nc1nc(CC(=O)Nc2cc(F)ccc2F)cs1`: the “hERG current change (%, negative = inhibition) at 10uM” value is listed as -2.13%. In the case of `CC(=O)c1ccc(S(=O)(=O)Nc2ccc(C(=O)N(C)CC(=O)Nc3cccc(C)c3C)cc2)cc1` it was 14.5%. Regarding `COCCCN(C(=O)CCOc1ccc(C(C)(C)C)cc1)c1c(N)n(Cc2ccccc2)c(=O)[nH]c1=O`, the “hERG current change (%, negative = inhibition) at 10uM” value is recorded as -62.2%. As to `Cc1cc(C)cc(C(=O)NC(CC(N)=O)c2ccc(NCCN3CCCC3)c([N+](=O)[O-])c2)c1` (stereo not drawn), the “hERG current change (%, negative = inhibition) at 10uM” value was 10.5%.

Take `CC1CCCC(C)N1CCCNC(=O)c1ccc2nc(N3CCOCC3)sc2c1` (stereo not drawn): the “hERG current change (%, negative = inhibition) at 10uM” value was -10.3%.

Turning to `CCOc1ccccc1C1CC(=O)Nc2cc(OC)c(OC)c(OC)c21` (stereo not drawn), the “hERG current change (%, negative = inhibition) at 10uM” value is listed as 19.6%.

Consider `CCOc1cccc(OCCCCN2CCCCC2)c1`, for which the “hERG current change (%, negative = inhibition) at 10uM” value turned out to be -38.1%. Turning to `COc1ccccc1-c1nnc(NC(=O)C(C)Sc2nncn2C)s1` (stereo not drawn), the “hERG current change (%, negative = inhibition) at 10uM” value turned out to be -1.37%. In the case of `O=C(N/C(=C\c1ccccc1)C(=O)N1CCOCC1)c1cccc(Br)c1` it was 18.8%; in that of `C=CCNC(=O)/C(=C/c1cn(-c2ccccc2)nc1-c1cccc([N+](=O)[O-])c1)NC(=O)c1ccccc1`, -3.58%. As for `Cc1cccc(OCC(=O)N2CCN(Cc3ccc4c(c3)OCO4)CC2)c1.O=C(O)C(=O)O`, the “hERG current change (%, negative = inhibition) at 10uM” value was found to be -16.7%.

As to `N#Cc1ccccc1NC(=O)CSc1nnc(-c2ccccc2)n1-c1ccccc1`, the “hERG current change (%, negative = inhibition) at 10uM” value is 2.09%. As to `NC(=O)c1nsc(C(=O)N(Cc2cccnc2)C(C(=O)NCc2ccc(F)cc2)c2ccc(F)cc2)c1N` (stereo not drawn), the “hERG current change (%, negative = inhibition) at 10uM” value was 0.71%. Take `CC1CCCN(CCCNC(=O)CN2C(=O)CSc3ccc(S(=O)(=O)N4CCOCC4)cc32)C1` (stereo not drawn): the “hERG current change (%, negative = inhibition) at 10uM” value is 19.5%. `CCCCC(=O)Nc1nc(C)c(-c2csc(Nc3cc(OC)ccc3OC)n2)s1`: the “hERG current change (%, negative = inhibition) at 10uM” value was 5.95%.

As for `O=C(OCC(=O)N1CCN(C(=O)c2ccco2)CC1)c1cn(-c2ccccc2)nc1-c1ccccc1`, the “hERG current change (%, negative = inhibition) at 10uM” value was -67%. For the compound `CCOc1ccc(NS(=O)(=O)c2ccc(C(=O)NCCCN3CCCC3=O)cc2)cc1`, the “hERG current change (%, negative = inhibition) at 10uM” value came to 7.23%. As for `COC(=O)C1C(=O)NC(SC)=C(C#N)C1c1ccccc1` (stereo not drawn), the “hERG current change (%, negative = inhibition) at 10uM” value was 8.09%. The figure for `Cl.c1ccc(Nc2nc(N3CCOCC3)c3ccccc3n2)cc1` is -14.2%; for `CCN(CC)c1ccc(NC(=O)CN2CCN(CC(=O)Nc3ccc(F)cc3)CC2)cc1` it is -76.4%. `Cc1cc(CN(C)C(=O)c2ccc3nc(Cc4ccccc4F)oc3c2)on1`: the “hERG current change (%, negative = inhibition) at 10uM” value is -5.71%. As to `COc1ccccc1-n1c(SCC(=O)NCC2CCCO2)nc2c([nH]c3ccccc32)c1=O` (stereo not drawn), the “hERG current change (%, negative = inhibition) at 10uM” value is on record as 9.22%.
